From PubChem BioAssay
Compounds with a hit are over-represented: about 11% of the library has one in this group of screens.
USP17 inh: blocks human USP17 ubiquitin-rhodamine cleavage. purified USP17, Ub-rhodamine cleavage fluorescence, 3 h. AID 1645855. A8MUK1. 47,000 tested, 6.5% active. inhibition, % at 50 µM
Target sequence (A8MUK1 whole entry, looked up): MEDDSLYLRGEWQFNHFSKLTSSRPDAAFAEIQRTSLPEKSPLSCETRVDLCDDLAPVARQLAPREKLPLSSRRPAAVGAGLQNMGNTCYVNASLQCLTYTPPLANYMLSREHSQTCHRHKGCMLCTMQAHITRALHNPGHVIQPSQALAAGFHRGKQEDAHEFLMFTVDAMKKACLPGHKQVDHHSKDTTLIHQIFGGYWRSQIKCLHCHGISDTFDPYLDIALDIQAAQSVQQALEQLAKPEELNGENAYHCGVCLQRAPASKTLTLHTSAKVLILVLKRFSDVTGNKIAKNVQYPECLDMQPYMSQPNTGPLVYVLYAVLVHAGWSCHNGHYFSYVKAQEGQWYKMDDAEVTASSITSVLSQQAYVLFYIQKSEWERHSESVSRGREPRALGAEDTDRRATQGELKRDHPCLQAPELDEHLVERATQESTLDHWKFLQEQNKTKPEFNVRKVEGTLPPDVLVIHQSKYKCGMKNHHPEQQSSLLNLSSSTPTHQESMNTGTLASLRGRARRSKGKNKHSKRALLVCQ
USP30 inh: blocks human USP30 ubiquitin-rhodamine cleavage; Q70CQ3; purified USP30, Ub-rhodamine cleavage fluorescence; inhibition, % at 25 µM; 47,000 tested, 5.3% active; AID 1645860
USP28 block: inhibitors of human USP28 deubiquitinase; Q96RU2; purified USP28, Ub-rhodamine cleavage fluorescence, 30 min; inhibition, % at 25 µM; 47,000 tested, 3% active; AID 1645857
Each line names hits and unclear results; the compound was inactive in the other large screens. Rule as the data show it: active = inhibition above about 30%; inactive = the rest.

Cc1nc(NCCc2ccc(S(N)(=O)=O)cc2)c2oc3ccccc3c2n1	USP30 inh 36.2
CC(C)n1c(=O)c2cn(S(=O)(=O)c3cccc(F)c3)nc2n(C(C)C)c1=O	none
O=C(CSc1n[nH]c(-c2ccc(F)cc2)n1)Nc1ccc(F)cc1F	none
CCOc1ccc(-c2nc(C#N)c(N3CCN(C(=O)c4ccccc4C)CC3)o2)cc1	USP17 inh 52
c1csc(-c2nc(Nc3ccc4c(c3)CCC4)c3ccccc3n2)c1	USP17 inh 71
CCN(CC)c1ccc(NC(=O)c2cc(=O)[nH]c3ccccc23)cc1	none
COc1ccc(-n2nc(C)c3c2NC(=O)CC3C(=O)c2ccc(Cl)s2)cc1 (configuration not stated)	none
COC[C@@H]1CC[C@H]2[C@H](CCN2C(=O)NCc2cccnc2)O1	none
CCc1cccc(NC(=O)c2ccc(SCCN3CCOCC3)nc2)c1	none
Cc1nnc(SCC(=O)Nc2ccccc2Cl)n1Cc1ccccc1	none
Cc1ccc(NC(=O)N2CCCN(c3nc4ccc(Cl)cc4s3)CC2)cc1	none
COCCn1cnc2c(oc3nc4c(cc32)CCCC4)c1=O	none
O=c1c(O)c(-c2ccc(O)c(O)c2)oc2cc(O)cc(O)c12	USP17 inh 97.3, USP30 inh 81.0, USP28 block 98.4
Cc1cc(C)cc(OCC(=O)N2CCN(c3ccccn3)CC2)c1	none
Cc1nc(CN2CCC3(CC2)COCCN(c2cccnc2)C3)cs1	none
O=C(Nc1ccc(N2CCN(Cc3ccccc3)C2=O)nc1)c1ccncc1	none
COc1ccc(C(CC(=O)Nc2ccc(Cl)cc2F)NC(=O)C(F)(F)F)cc1 (configuration not stated)	USP17 inh 31
CCc1cc2c(cc(C(=O)OC)n2CC(=O)Nc2ccc(C)cc2Cl)s1	USP17 inh 53.4
O=C(Cc1ccc(F)cc1)Nc1nnc(-c2cccc(F)c2)o1	none
Cc1cc(C)cc(NC(=O)Cc2nnc3ccc(-c4nc(C)no4)cn23)c1	none
CCCN1C(=O)Cc2c(C)nc(-c3cccc(F)c3)nc21	none
CCOc1cc(CNC(=O)Cc2c(C)n[nH]c2C)ccc1OC	none
O=c1c(N2CCNCC2)nc2cccnc2n1Cc1ccccc1	none
CC1NC(=O)C(CC(N)=O)NC(=O)C(C(C)O)NC(=O)C(Cc2ccc(O)cc2)NC(=O)C(C(C)C)NC(=O)C(NC(=O)CC(O)CCCCCCCCCCCCN=C(N)N)C(C)OC1=O (configuration not stated)	USP17 inh 34, USP30 inh 86, USP28 block 87
Cc1ccc(CNC(=O)C2(C)Cn3nc(C)cc3C(=O)N2c2ccc3c(c2)OCCO3)cc1 (configuration not stated)	none
CC1(C)COC(CC(=O)c2ccc(F)cc2)=N1	none (no result: USP30 inh, USP28 block)
Cc1cccc(C)c1NC(=O)COC(=O)c1ccc2[nH]c3c(c2c1)CCCC3	none
CC(=O)Nc1ccc(NC(=O)CCc2c(C)c3c(C)nn(-c4ccccc4)c3n(C)c2=O)cc1	none
CCOC(=O)c1ccc(NC(=O)C2CCCN(S(=O)(=O)N3CCCCCC3)C2)cc1 (configuration not stated)	USP17 inh 41
Cc1cc(F)ccc1NC(=O)Cc1nc(C)c(C(=O)NC2CC2)s1	none
c1ccc(-c2cc(NC3CCCC3)n3nc(-c4cccnc4)nc3n2)cc1	none
CCC(C)NS(=O)(=O)c1c(C)[nH]c(C)c1-c1nnc(C2CCC2)o1 (configuration not stated)	none
CC1=C(C(=O)NCc2ccccc2)C(c2ccc(C)cc2)n2ncnc2N1 (configuration not stated)	USP30 inh 34
O=C(OCc1ccc(F)cc1)c1ccc2ccccc2n1	USP28 block 78
CC(=O)c1ccc(N2CCN(C(=O)c3ccc(-c4noc(C)n4)cc3)CC2)cc1	none
O=C(Nc1ccc(-n2nnc(C(=O)N3CCCC3)n2)cc1)c1cccc(Cl)c1	none
Cc1ccc2c(c1)c(=O)c(C(=O)c1ccc(F)cc1)cn2CC(=O)Nc1ccc2c(c1)OCCO2	USP17 inh 70
NC(=O)C1CN(S(=O)(=O)c2ccccc2)CC12CCCCC2 (configuration not stated)	none
O=[N+]([O-])c1cccc(-c2noc(CSc3ccccc3)n2)c1	USP28 block 66.9
O=C(NCc1ccccc1Cl)c1csnn1	none
CCc1ccccc1NC(=O)C1=CC(c2ccccc2OC)=NS(=O)(=O)N1C	none
O=C(NCCc1ccc(Cl)cc1)c1cc2ccccc2s1	none
CNC(=O)C1(C)CN(C(=O)c2cnc3ccccc3c2)CCO1 (configuration not stated)	none
CCOc1ccccc1C(=O)NCC(=O)OC(C(=O)c1c[nH]c2ccccc12)c1ccccc1 (configuration not stated)	USP17 inh 53.5
O=C(COC(=O)c1ccc2c(c1)OCO2)Nc1ccc2[nH]c(=O)[nH]c2c1	USP17 inh 42
Cc1cccc(-c2nnc(SCC(=O)Nc3ccc4[nH]c(=O)[nH]c4c3)n2C)c1	none
COc1ccc(CNC(=O)CCc2nnc3n(Cc4ccccc4Cl)c(=O)c4ccccc4n23)cc1	USP17 inh 43.2, USP30 inh 39.7, USP28 block 36.2
Cc1ccc(NC(=O)C2Nc3ccccc3S(=O)(=O)N2)cc1C (configuration not stated)	USP17 inh 66.4 (no result: USP30 inh, USP28 block)
CCn1cc(C(=O)NCc2ccc(SC)cc2)c(=O)c2ccc(C)nc21	none
Cc1ccc(NC(=O)Cc2nc(C)c(C(=O)NC3CC3)s2)c(F)c1	none (no result: USP17 inh)
C[C@@H](C[C@@H](O)[C@@H]1OC1(C)C)[C@@H]1CC[C@]2(C)C3=CCC4C(C)(C)C(=O)CC[C@]4(C)C3CC[C@@]12C (some centres not stated)	none
Cc1ccc(C(=O)N2CCC3(CC2)CCN(c2cncnc2)C3=O)cc1	none
CCOC(=O)c1ccc(NC(=O)C[n+]2cc(-c3ccc(C)cc3)n3c2CCC3)cc1	USP30 inh 32
Cc1nc(-c2cccc(NC(=O)N3CCc4ccccc4C3)c2)no1	none
COc1ccccc1-c1nnc2sc(COc3cccc(C)c3)nn12	USP30 inh 42.3
COc1cccc(CN2CCC3(CC2)CN(C(C)=O)Cc2ccccc2O3)c1OC	none
Cc1nn(C)cc1C(C(=O)NC1CCCCC1)N(C(=O)CN1C(=O)c2ccccc2S1(=O)=O)c1ccc2c(c1)OCO2 (configuration not stated)	USP17 inh 56 (no result: USP30 inh, USP28 block)
O=C(CCSCc1ccccc1F)NCCc1ccccc1	none
O=S(=O)(Nc1ccc(N2CCCCC2)cc1)c1ccccc1F	USP17 inh 34
Cc1nc(NC(=O)c2nnn(-c3ccc(C(F)(F)F)cc3)n2)sc1C	none
O=C(NCc1ccc2c(c1)OCO2)c1nnc(C(=O)Nc2ccc(F)cc2)s1	none
COc1ccccc1C(=O)N1CCC(c2nc3c(nnn3Cc3ccc(C)cc3)c(=O)[nH]2)CC1	none
Cc1sc2nc(C3CC3)n(C3CCN(C(=O)C4CCC4)CC3)c(=O)c2c1C	USP30 inh 39.3
C=C(CCC(C)(C)/C=C/CC/C(C)=C/COC(COP(=O)(O)O[C@@H]1OC(C(N)=O)[C@@](C)(O)[C@H](OC(N)=O)C1O[C@@H]1OC(CO[C@@H]2OC(CO)[C@H](O)[C@H](O)C2O)[C@H](O[C@@H]2OC(CO)[C@H](O[C@@H]3OC(C(=O)NC4=C(O)CCC4=O)[C@H](O)[C@H](O)C3O)[C@H](O)C2NC(C)=O)C(O)[C@@H]1NC(C)=O)C(=O)O)CC1C(=C)CCCC1(C)C (some centres not stated)	USP28 block 44.1
COCCn1ccc2nc(C)c(C(=O)N3CCN(c4ccc(F)cc4)CC3)cc2c1=O	none
CCn1ccc2c(cc(C(=O)Nc3c(C)cccc3C)n2C)c1=O	none
